The values below come from PubChem BioAssay (Tox21).

The nature of test [1]: Nuclear factor erythroid 2-related factor 2/antioxidant responsive element (Nrf2/ARE) small molecule agonists: qHTS cell viability counter screen in human keratinocytes (AID 1919968; active = well fitted curve in the direction sought with a large enough effect in the repeat runs; an effect the other way counts as inactive or inconclusive; note: nearly all actives have a fitted effect of over 55% in size; note: potency is the fitted concentration of half-maximal effect). An outline of the steps:
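Parallel cytotoxicity read: KeratinoSens HaCaT cells, compound treatment 23 h, viability by CellTiter-Fluor fluorescence 1 h post-reagent.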
Background: qHTS replaces the single test concentration by a dilution series.

The target of test [2] is KiSS-1 receptor (Homo sapiens) (UniProt Q969F8). As to the kind of experiment: Human kisspeptin (KISS1R) small molecule agonists, calcium flux assay in KISS1R-HEK293 cells (AID 1920064; active = well fitted curve in the direction sought with a large enough effect in the repeat runs; an effect the other way counts as inactive or inconclusive). An outline of the steps: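 Triplicate 15-concentration series were applied to dye-loaded human KISS1R HEK293 cells, and agonist-evoked calcium fluorescence was captured for 3 min.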
Test [3] is described as follows: G protein-coupled receptor (GPCR) small molecule agonists, calcium flux assay: HEK293 wild type cell line counter screen (AID 1920065). The method in brief:
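Non-specific calcium responders were flagged by adding DMSO-dissolved compounds to dye-loaded cells and reading 480/540 nm fluorescence each second for 3 min; ATP served as positive control.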
(In general: Calcium flux is commonly read through the fluorescence of an indicator in the cells.)

Test [4] is described as follows: p53 small molecule agonists, cell-based qHTS assay with human liver microsomes: qHTS cell viability counter screen (AID 1963579). Note: nearly all actives have a fitted effect of over 45% in size. Note: potency is the fitted concentration of half-maximal effect. The method in brief: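 In this multiplexed counter screen, the reporter plates were subsequently treated with CellTiter-Glo so that cell viability, reflected by luminescence, could be recorded for p53RE-bla cells dosed 16 h with compounds under microsomal activation (HLM and NADPH).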

Test [5] is described as follows: p53 small molecule agonists, cell-based qHTS assay with rat liver microsomes: qHTS cell viability counter screen (AID 1963580). Note: nearly all actives have a fitted effect of over 45% in size. The method in brief: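 Cytotoxicity counter screen: intracellular ATP read by CellTiter-Glo luminescence in the p53 reporter wells. HCT-116 p53RE-bla cells were treated for 16 h at 37 C alongside rat liver microsomes and NADPH, each 0.5 mg/mL final.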

For test [6], the target named is 5-hydroxytryptamine receptor 2A (Homo sapiens) (UniProt P28223). Kind of test: 5-hydroxytryptamine receptor 2A (HTR2A) small molecule antagonists, cell-based qHTS assay (AID 1963586). Note: nearly all actives have a fitted effect of over 45% in size. Note: potency is the fitted concentration of half-maximal effect. The method in brief: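 CHO cells stably expressing human HTR2A were plated for 18 h at 37 C, then loaded with calcium dye for 1 h. Compounds were preincubated 5 min at room temperature before DOI (4 nM solution) was added. Kinetic fluorescence was read for 3 min.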

Test [7] shares this target. Kind of test: 5-hydroxytryptamine receptor 2A (HTR2A) small molecule agonists, cell-based qHTS assay (AID 1963587). Note: nearly all actives have a fitted effect of over 30% in size. Note: potency is the fitted concentration of half-maximal effect. An outline of the steps: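 Kinetic calcium-flux fluorescence (2 min, 1 sec intervals) after compound addition in agonist mode. HTR2A-CHO cells were cultured 18 h, then dye-loaded 1 h at 37 C.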
For test [8], the target named is Muscarinic acetylcholine receptor M1 (Homo sapiens) (UniProt P11229). As to the kind of experiment: Cholinergic receptor muscarinic 1 (CHRM1) small molecule antagonists, cell-based qHTS assay (AID 1963588). Note: nearly all actives have a fitted effect of over 40% in size. The method in brief:
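Compounds were tested at 15 concentrations in three independent runs. Dye-loaded CHRM1-CHO cells were exposed 5 min at room temperature before stimulation by acetylcholine added at 50nM. Intracellular calcium was read kinetically on FDSS for 3 min.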

The target is the same in test [9]. Kind of test: Cholinergic receptor muscarinic 1 (CHRM1) small molecule agonists, cell-based qHTS assay (AID 1963589). Note: nearly all actives have a fitted effect of over 35% in size. The method in brief:
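qHTS, 15-point titration, 3 independent runs: compounds pin-transferred onto dye-loaded CHRM1-CHO cells (human M1), calcium fluorescence followed every second to detect agonism.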

Test [10] deals with Beta-2 adrenergic receptor (Homo sapiens) (UniProt P07550). Kind of test: Adrenergic beta2 receptor (ADRB2) small molecule antagonists, cell-based qHTS assay (AID 1963592). Note: series mostly up to about 92 µM; nearly all actives have a fitted effect of over 50% in size. The method in brief: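 Assay format: CHO-ADRB2 cells, 18-20hr seeding at 37C/5% CO2, then compound plus 1nM isoproterenol agonist mix for 0.5hr RT. Homogeneous time-resolved fluorescence cAMP detection after 1hr, expressed as 665/615 nm ratio.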

Test [11] has the same target. As to the kind of experiment: Adrenergic beta2 receptor (ADRB2) small molecule agonists, cell-based qHTS assay (AID 1963593).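 Note: CHO cells stably overexpressing human ADRB2.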 The method in brief:
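CHO cells stably over-expressing ADRB2 were plated overnight at 37C, then dosed with compounds plus a stimulation mix containing 100uM IBMX and 25uM Ro-20-1724 for 0.5hr at room temperature. cAMP was measured by HTRF competition, 1hr.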

Test [12] addresses D(2) dopamine receptor (Homo sapiens) (UniProt P14416). As to the kind of experiment: Dopamine D2 receptor (DRD2) small molecule agonists, cell-based qHTS assay (AID 1963594). Note: nearly all actives have a fitted effect of over 35% in size. The method in brief:
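cAMP accumulation in DRD2-HEK293 cells measured by HTRF after 1 h detection; compounds added 10 min before NKH477 (200nM […]) forskolin-analogue stimulation, 30 min at room temperature, with Ro20-1724 present at 0.1 mM final.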

For test [13] the target is unchanged. As to the kind of experiment: Dopamine D2 receptor (DRD2) small molecule antagonists, cell-based qHTS assay (AID 1963595; active = well fitted inhibition curve with a large enough effect in the signal ratio in the repeat runs, with a control signal flat; the % refers to the signal ratio). The method in brief: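 In this cell-based antagonist screen, compounds act for 10 min at room temperature before a 30 min challenge with 12 nM quinpirole and 200 nM NKH477. cAMP is quantified by HTRF competition in DRD2-HEK293 cells containing 0.1 mM Ro20-1724.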

A short description of test [14]: cAMP Responsive Elements (CRE) small molecule agonists, cell-based qHTS assay (AID 1963590). An outline of the steps:
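Quantitative HTS for CRE agonists: HEK 293T CRE-bla cells, overnight plating, 3 h compound incubation at 37 C/5% CO2, then 2 h room-temperature LiveBLAzer B/G FRET substrate loading.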

Test [15] can be described thus: cAMP Responsive Elements (CRE) small molecule antagonists, cell-based qHTS assay (AID 1963591; active = well fitted inhibition curve with a large enough effect in the signal ratio in the repeat runs, not every such curve was filed as active; the % refers to the signal ratio; note: potency is the fitted concentration of half-maximal effect). The method in brief: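 Fluorescence intensity from cleaved LiveBLAzer B/G substrate (2 h, room temperature) quantified CRE-bla activity in HEK 293T cells exposed 3 h to compound with 0.25 uM final NKH477.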
Test [16] in a line: p53 small molecule agonists, cell-based qHTS assay: qHTS cell viability counter screen (AID 1963581). Note: nearly all actives have a fitted effect of over 45% in size. Note: potency is the fitted concentration of half-maximal effect. An outline of the steps:
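Multiplexed with the reporter read, a CellTiter-Glo step (30 min, room temperature) gauges ATP-based viability of HCT-116 p53RE-bla cells after 16 h compound incubation at 37 C.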

Test [17] in a line: p53 small molecule agonists, cell-based qHTS assay with rat liver microsomes (AID 1963578). The method in brief:
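With rat liver microsomes and NADPH present (0.5 mg/mL final each), p53RE-bla cells are treated with compound for 16 h at 37 C. LiveBLAzer detection mixture is then applied for 2 h at room temperature in the dark.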

Test [18] in a line: p53 small molecule agonists, cell-based qHTS assay with human liver microsomes (AID 1963577).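 Note: p53 response element beta-lactamase reporter cells with liver microsomes plus NADPH.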 The method in brief:
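16 h, 37 C exposure of p53RE-bla cells to compounds with human liver microsomes and NADPH (0.5 mg/mL final each); detection via LiveBLAzer mixture, 2 h dark at room temperature.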

The nature of test [19]: p53 small molecule agonists, cell-based qHTS assay (AID 1963582; active = well fitted activation curve with a large enough effect in the signal ratio in the repeat runs, not every such curve was filed as active; the % refers to the signal ratio). The method in brief: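 Beta-lactamase reporter cells (p53RE-bla) treated with compounds for 16 h at 37 C; FRET substrate, 2 h, room temperature; fluorescence intensity.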

A number with no mark means an inactive call. Results filed as inconclusive are left out. The source made the active and inactive calls. Unless noted, calls come from the whole dose curve.
% is set by controls: 0 for no effect and ±100 for the full control effect.

Sequence of Muscarinic acetylcholine receptor M1 (Homo sapiens) (P11229 whole entry, looked up): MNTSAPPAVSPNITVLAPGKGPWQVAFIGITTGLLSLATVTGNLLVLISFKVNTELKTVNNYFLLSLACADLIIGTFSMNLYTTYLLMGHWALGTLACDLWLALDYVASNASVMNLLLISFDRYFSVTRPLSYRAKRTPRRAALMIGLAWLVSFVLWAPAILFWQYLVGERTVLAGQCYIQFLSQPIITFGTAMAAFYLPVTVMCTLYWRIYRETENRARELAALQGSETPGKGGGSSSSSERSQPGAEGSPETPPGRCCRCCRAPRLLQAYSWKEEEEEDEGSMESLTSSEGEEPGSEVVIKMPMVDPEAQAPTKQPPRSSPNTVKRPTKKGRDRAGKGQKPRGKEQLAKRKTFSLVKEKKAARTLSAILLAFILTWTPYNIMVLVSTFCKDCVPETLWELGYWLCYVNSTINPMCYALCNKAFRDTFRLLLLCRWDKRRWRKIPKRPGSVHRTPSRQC
Sequence of 5-hydroxytryptamine receptor 2A (Homo sapiens) (P28223 whole entry, looked up): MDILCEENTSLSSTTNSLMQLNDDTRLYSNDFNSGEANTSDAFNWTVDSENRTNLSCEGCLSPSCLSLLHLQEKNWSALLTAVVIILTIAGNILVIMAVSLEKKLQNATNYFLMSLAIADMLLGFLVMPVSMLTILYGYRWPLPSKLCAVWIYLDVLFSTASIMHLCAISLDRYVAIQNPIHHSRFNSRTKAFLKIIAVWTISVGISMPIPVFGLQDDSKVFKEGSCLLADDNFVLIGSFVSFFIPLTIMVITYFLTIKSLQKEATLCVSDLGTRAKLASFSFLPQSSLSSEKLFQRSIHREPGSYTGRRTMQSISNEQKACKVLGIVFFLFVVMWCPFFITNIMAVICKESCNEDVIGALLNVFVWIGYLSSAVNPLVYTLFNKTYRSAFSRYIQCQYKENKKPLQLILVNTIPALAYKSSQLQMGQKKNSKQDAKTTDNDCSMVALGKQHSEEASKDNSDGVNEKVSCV
Sequence of Beta-2 adrenergic receptor (Homo sapiens) (P07550 whole entry, looked up): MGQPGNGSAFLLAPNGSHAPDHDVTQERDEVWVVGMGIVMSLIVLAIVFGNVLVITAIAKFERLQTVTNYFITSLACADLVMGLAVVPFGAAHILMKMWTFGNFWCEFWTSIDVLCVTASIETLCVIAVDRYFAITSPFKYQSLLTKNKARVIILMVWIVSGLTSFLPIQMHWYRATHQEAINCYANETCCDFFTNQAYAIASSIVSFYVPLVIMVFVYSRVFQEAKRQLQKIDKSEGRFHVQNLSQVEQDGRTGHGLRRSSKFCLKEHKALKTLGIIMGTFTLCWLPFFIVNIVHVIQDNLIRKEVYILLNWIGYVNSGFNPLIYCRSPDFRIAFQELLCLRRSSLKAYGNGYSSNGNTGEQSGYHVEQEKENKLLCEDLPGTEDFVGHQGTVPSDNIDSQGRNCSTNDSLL
Sequence of KiSS-1 receptor (Homo sapiens) (Q969F8 whole entry, looked up): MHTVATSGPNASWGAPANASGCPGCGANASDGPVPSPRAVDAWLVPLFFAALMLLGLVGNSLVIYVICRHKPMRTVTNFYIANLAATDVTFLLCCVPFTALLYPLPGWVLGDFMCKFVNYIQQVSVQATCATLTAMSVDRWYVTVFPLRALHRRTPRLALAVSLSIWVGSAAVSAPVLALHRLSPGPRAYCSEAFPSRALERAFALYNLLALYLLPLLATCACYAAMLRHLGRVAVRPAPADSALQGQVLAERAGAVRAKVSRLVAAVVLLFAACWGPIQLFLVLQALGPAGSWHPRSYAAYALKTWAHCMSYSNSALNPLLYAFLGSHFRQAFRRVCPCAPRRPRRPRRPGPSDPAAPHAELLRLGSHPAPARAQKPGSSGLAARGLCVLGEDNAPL
Sequence of D(2) dopamine receptor (Homo sapiens) (P14416 whole entry, looked up): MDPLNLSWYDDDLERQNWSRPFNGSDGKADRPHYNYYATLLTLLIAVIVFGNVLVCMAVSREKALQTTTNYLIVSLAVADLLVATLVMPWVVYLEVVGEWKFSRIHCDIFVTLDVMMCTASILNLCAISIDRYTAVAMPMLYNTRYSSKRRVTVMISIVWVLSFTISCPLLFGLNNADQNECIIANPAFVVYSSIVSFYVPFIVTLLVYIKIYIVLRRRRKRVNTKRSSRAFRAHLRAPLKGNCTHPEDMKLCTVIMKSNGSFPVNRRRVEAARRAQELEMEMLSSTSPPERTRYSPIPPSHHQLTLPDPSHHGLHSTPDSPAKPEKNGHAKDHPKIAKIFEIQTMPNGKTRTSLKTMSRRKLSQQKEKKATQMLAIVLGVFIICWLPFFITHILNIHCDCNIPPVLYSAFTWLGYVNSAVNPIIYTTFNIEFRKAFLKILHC

For the compound `Cc1cc(=O)c2c(O)c3c(O)cc(=O)c4c3c3c(cc(O)c1c23)C(C)(C)C=4O`, the Potency is 4.11 µM (active) in [1] and 0.657 µM (active) in [7]. The activation is 3.73% [at 15.8 µM] in [2]; 4.32% [at 11.8 µM] in test [3]; 13.3% [at 15.8 µM] in [9]; 3.3% [at 19 µM] in [11]; -19.9% [at 19 µM] in test [12]. Also, the activity change, negative = cytotoxicity in test [4] was -4.38% [at 13.5 µM]; in [5] it was -8.38% [at 13.5 µM]. In addition, the activity, negative = inhibition is 1.4% [at 12.7 µM] in [6] and 5.23% [at 12.6 µM] in test [8]. The activity change, negative = inhibition in test [10] is 0.889% [at 19 µM]; in test [13], 5.59% [at 18.9 µM].
Regarding `Cc1nnc(SCC2=C(C(=O)O)N3C(=O)[C@@H](NC(=O)Cn4cnnn4)[C@H]3SC2)s1`, the Potency result in test [1], in test [2], in test [3], in test [5], in test [7] and in test [8] was “inactive” each time. In addition, the Potency entry in [9], in test [14], in test [15], in test [10], in test [11] and in test [12] was “inactive” in each case. Also, the Potency entry in test [13] was “inactive”.
In the case of `CC/C(=C(\c1ccc(O)cc1)c1ccc(OCCN(C)C)cc1)c1ccccc1`, the Potency in test [1] was 30.7 µM (active); in test [4] it was 20.5 µM (active); in [16], 20.5 µM (active). Besides, the Potency entry in test [2], in test [3], in [6], in test [11] and in test [12] was “inactive” each time.
As to `Cc1cccc(C)c1NC(=O)C(C)N` (centres undefined), the Potency result in test [1], in test [17], in [4], in test [5], in [16] and in test [14] was “inactive” throughout. Besides, the Potency entry in [15], in [10], in test [12] and in test [13] was “inactive” throughout.
Turning to `CCCCCCCCOC(=O)c1cc(O)c(O)c(O)c1`, the Potency in [1] was 61.1 µM (active); in test [7] it was 49 µM (active); in test [15], 30.6 µM (active). Besides, the Potency result in [3], in test [18], in [4], in test [6], in test [8] and in test [14] was “inactive” throughout. In addition, the Potency result in test [10] and in test [12] was “inactive” throughout.
For the compound `COC=O`, the activity change, negative = cytotoxicity in test [1] is -1.85% [at 8.39 µM]; in [5], 1.32% [at 5.99 µM]; in test [16] it was -1.7% [at 5.99 µM]. The activation in test [2] is -0.791% [at 6.97 µM]; in [3] it was 2.54% [at 5.23 µM]; in [7], -0.022% [at 7.02 µM]; in [9], -0.541% [at 6.97 µM]; in [14], -0.656% [at 8.39 µM]; in test [12] it was -14.1% [at 8.39 µM]. Further, the Potency in test [6] was 3.09 µM (active). Moreover, the activity, negative = inhibition in [8] is 1.52% [at 5.58 µM]. The activity change, negative = inhibition in test [15] was 12.8% [at 8.39 µM]; in [10], 14.4% [at 8.39 µM]; in test [13], -12.2% [at 8.38 µM].
Turning to `CC(COc1ccccc1)NN` (centres undefined), the Potency entry in test [1], in test [3], in [17], in [4], in [5] and in test [16] was “inactive” each time. Besides, the Potency result in [19], in test [6], in [7], in [8], in test [9] and in test [14] was “inactive” each time. The Potency result in test [15], in test [12] and in [13] was “inactive” in each case.
Take `Cc1ccc(NC=O)c(C)c1`: the Potency result in [1], in test [2], in [3], in test [4], in test [5] and in test [6] was “inactive” throughout. The Potency result in test [7], in test [8], in test [9], in test [10], in [11] and in test [12] was “inactive” throughout. Moreover, the Potency entry in test [13] was “inactive”.
As to `O=C(O)/C=C/c1ccc(O)c(O)c1`, the Potency entry in [1], in test [2], in test [3], in [4], in test [5] and in test [6] was “inactive” in each case. The Potency entry in test [7], in test [8], in [9], in test [14], in test [15] and in test [11] was “inactive” throughout. Also, the Potency entry in test [12] is “inactive”.
Regarding `C=C(C)[C@@H]1CC=C(C)C(=O)C1`, the Potency entry in test [1], in [3], in test [4], in test [5], in test [16] and in [6] was “inactive” each time. Further, the Potency result in test [7], in test [8], in test [9], in test [14], in [15] and in test [10] was “inactive” throughout. Moreover, the Potency entry in [12] and in [13] was “inactive” throughout.
